# Screens deposited in PubChem by National Center for Advancing Translational Sciences (NCATS).
# The list is not random: actives were taken first. Their share in the collection is about 20%.
# HCMV inh: qHTS Assay for inhibitors of the human cytomegalovirus (HCMV) | HFF cells, HCMV-luciferase reporter, 72 h; stronger effect = lower value | 410,000 tested, 4.5% active | activity change, negative = inhibition, % at 57.5 µM; in the data active = activity change below about -60%; inconclusive = no clear call, values can overlap the other calls; inactive = above about -39%; note: % is set by controls: 0 for no effect and ±100 for the full control effect
#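 Compounds were evaluated in HFFs infected with an HCMV luciferase reporter virus (MOI 1 PFU/cell). Luciferase in lysates collected 72 h post infection served as the replication measure.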
# Pf growth 48h: Primary qHTS for delayed death inhibitors of the malarial parasite plastid, 48 hour incubation | P. falciparum luciferase growth in erythrocytes, 48 h | Potency, µM (highest dose often 28.7 µM), without a hit: at the highest dose activity change, negative = inhibition, hits mostly inhibitors | 310,000 tested, 5.9% active | AID 504832, 2011; note: potency is the fitted concentration of half-maximal effect; % is set by controls: 0 for no effect and ±100 for the full control effect
#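 Erythrocytes infected with P. falciparum carrying an integrated firefly luciferase reporter (2% hematocrit, 0.1% parasitemia final) were exposed to compounds in RPMI 1640 with 0.5% Albumax at 37 C, 5% CO2. Growth inhibition was scored as reduced luminescence.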
# Shiga toxin inh: A qHTS for Small Molecule Inhibitors of Shiga Toxin | 290,000 tested, 9.2% active | Vero cells, Shiga toxin protein synthesis inhibition reporter | AID 2315, 2010 | inhibition, % at 38.7 µM; in the data active = inhibition mostly above about 28%, no sharp cut-off; inactive = mostly below about 43%; note: 0% is about no effect
# Cycloheximide cs: Cycloheximide Counterscreen for Small Molecule Inhibitors of Shiga Toxin; cell reporter, cycloheximide protein synthesis inhibition counterscreen; max response, %; 300,000 tested, 12% active; in the data active = max response mostly above about 13%, no sharp cut-off; inactive = mostly below about 14%; note: read at 38.3 µM for the half of the compounds with a filed dose; 0% is about no effect
# Pf growth 96h: Primary qHTS for delayed death inhibitors of the malarial parasite plastid, 96 hour incubation | 320,000 tested, 6.9% active | P. falciparum luciferase reporter growth, 96 h | Potency, µM (top dose mostly 28.7 µM), for the others: at the highest dose activity change, negative = inhibition, usual class: inhibitors; note: potency is the fitted concentration of half-maximal effect; % is set by controls: 0 for no effect and ±100 for the full control effect
#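 Delayed-death screen, second-generation endpoint: infected erythrocytes, 2% hematocrit, 0.05% parasitemia final; 96 hours at 37 C, 5% CO2; luciferase detection reagent; luminescence decrease equals reduced growth.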
# The depositor's hits bear a star; i = inactive; u = inconclusive; x = no result given; ! = not active in a repeat. Unless noted, calls come from the whole dose curve; as a rule, active = well fitted inhibition curve with a large enough effect; inconclusive = small, poorly fitted or top-dose-only effect, or another doubt; inactive = no such curve, though single readings can be large or run the other way.
SMILES,HCMV inh,Pf growth 48h,Shiga toxin inh,Cycloheximide cs,Pf growth 96h
CC1C(=O)CC(c2ccccc2)NC1c1ccccc1 (centres undefined),-39,x,17,-2,-1%
COc1ccc(OC)c(NC(=O)CSc2nc(=O)n(CCN(C)C)c3c2CCC3)c1,51,x,x,x,x
O=C(Nc1ccc(N2C(=O)C3CCCCC3C2=O)cc1Cl)c1cccs1 (centres undefined),1,13%,31,18*,14%
COc1ccc(CCn2nnnc2C(C(C)C)N2CCN(c3ncccn3)CC2)cc1OC (centres undefined),37,9.3µM*,-13,11,u
COc1ccc(CNC(=O)c2cc3cc(S(=O)(=O)N4CCCCC4)ccc3n2C)c(OC)c1,9,x,x,x,x
COc1cc2c(cc1OC)C(c1cc3cccc(C)c3[nH]c1=O)N(C(=O)c1ccco1)CC2 (centres undefined),-15,12µM*,10,2,-6%
Cc1cn2c(=O)c(S(=O)(=O)Nc3ccc(F)cc3F)c(C)nc2s1,0,x,x,x,x
CCOC1=CC(=O)N(Cc2ccccc2)C1,18,x,x,x,x
O=C(N/N=C/c1cc2ccccc2[nH]1)c1ccccc1Cl,60,3%,39,16*,45%
CCN1/C(=C/c2ccc3cccc(C)c3[n+]2CC)Sc2ccccc21,-104*,u,10,-2,u
CCn1nc(C(=O)Nc2cccc(S(=O)(=O)N3CCCC3)c2)c2ccccc2c1=O,1,13µM*,x,x,u
CCCCCCCCN1C(=O)[C@H](CC(=O)NCCCN2CCCC2=O)C[C@@]2(C(=O)OC)CCCCC=C12,5,x,x,x,x
CCOC(=O)C1=C(C)NC(=O)/C1=C\N(C)C,-34,5%,-2,6,-8%
O=C(Nc1cccc(S(=O)(=O)N2CCOCC2)c1)c1cccc(S(=O)(=O)N2CCCCC2)c1,-34,u,x,x,u
CCC(=NN=C(CC)c1ccccc1O)c1ccccc1O,-34,x,x,x,x
CS(=O)(=O)Nc1cccc(NC(=O)C2Cc3c(-c4cccc(F)c4)ccnc3O2)c1 (centres undefined),-78*,x,x,x,x
COc1ccc(N(CC(=O)N2CCOCC2)S(C)(=O)=O)cc1,-10,-7%,-5,1,u
COc1ccc(NC(=O)CSc2nnc(Cn3cnc4ccccc43)o2)cc1,12,u,-19,9,-33%
Cc1c(C(=O)NCc2ccc(C(F)(F)F)cc2)sc(=O)n1Cc1ccc(S(=O)(=O)N(C)C)cc1,-73*,x,x,x,x
O=C(N/N=C/c1ccc(O)cc1)c1[nH]c2ccc(Br)cc2c1-c1ccccc1,-94*,7%,-11,-1,u
O=C(O)c1ccc(/C=N/Nc2ccc(F)cc2F)cc1,214,i,131*,40*,i
CC(C)(C)S(=O)N1Cc2cc(C(=O)NCC(F)(F)F)nc(-c3cccc(-c4cccc(F)c4)c3)c2[C@@H]1CCO (some centres undefined),-77*,x,x,x,x
O=C1C=C(Nc2ccccc2)c2ccccc2C1=O,-64*,u,15,9,210%
O=S(=O)(/N=C(/c1ccccc1)N1CCOCC1)c1ccc(Br)cc1,30,-7%,-29,9,29%
CCOC(=O)C1=C[C@@H](CC)N(S(=O)(=O)c2ccc(C)cc2)[C@H]1c1cccc(Cl)c1,-27,x,x,x,x
CN1CCN(C2Cc3ccccc3Sc3ccc(Cl)cc32)CC1 (centres undefined),-11,13µM*,x,x,17µM*
S=C(NCc1cccnc1)c1ccccc1,25,-3%,-4,-3,51%
CCCSc1ncc(Cl)c(C(=O)Nc2c(C(=O)Nc3ccc(OC)cc3)oc3ccccc23)n1,-17,x,x,x,x
CN(C)CCP(=O)(c1ccccc1)c1ccccc1,-18,1%,-8,-2,26%
